Measurements reported in PubChem BioAssay (EPA / NIEHS).
Calls of active or inactive are those of the source. Rule for the calls: active = hit-call score of the fitted dose curve at least 0.9, where 1 is the maximum; inactive = score below 0.9.

Target: Myc proto-oncogene protein (Homo sapiens) (UniProt P01106)
Test: ATG_Myc_CIS: Attagene CIS-FACTORIAL HepG2 Assay for human Myelocytomatosis (Myc) Proto-Oncogene Transcription Factor (AID 2282990)
Details: HepG2, Attagene cis-reporter transcription factor activity; actives raise or lower the signal
Description: ATG_CIS is a cell-based, multiplexed-readout assay that uses HepG2, a human liver cell line, with measurements taken at 24 hours after chemical dosing in a 24-well plate.ATG_Myc_CIS is one of 52 assay component(s) measured or calculated from the ATG_CIS assay. It is designed to make measurements of mRNA induction, a form of inducible reporter, as detected with fluorescence intensity signals by Reverse transcription polymerase chain reaction (RT-PCR) and Capillary electrophoresis technology.Data from the assay component ATG_Myc_CIS was analyzed into 1 assay endpoint. This assay endpoint, ATG_Myc_CIS, was analyzed with bidirectional fitting relative to DMSO as the negative control and baseline of activity. Using a type of inducible reporter, measures of mRNA for gain or loss-of-signal activity can be used to understand the reporter gene at the transcription factor-level as they relate to the gene MYC. Furthermore, this assay endpoint can be referred to as a primary readout, because this assay has produced multiple assay endpoints where this one serves a reporter gene function. To generalize the intended target to other relatable targets, this assay endpoint is annotated to the dna binding intended target family, where the subfamily is basic helix-loop-helix leucine zipper.
Human liver HepG2 cells are transiently transfected with multiple reporter transcription units (MRTUs) in 6-well plates using FuGene 6 reagent (Roche; 3 ml FuGene/1 mg DNA). The MRTU constructs are regulated by a cis-regulating element (promoter). […] A major difference between the CIS and TRANS system is that in CIS activities of endogenous TFs are measured, whereas the TRANS assay evaluates changes in activities of exogenous, chimeric NR-Gal4 proteins. […] At the end of 24 hour incubation, total RNA was isolated using TriZol reagent (Invitrogen). The isolated RNA is then reverse-transcribed using oligo(dT) primer and Mo-MLV reverse transcriptase (Invitrogen) with DNAse I (Ambion) treatment for 30 min. The one-tenth of the produced cDNA was amplified by PCR using Taq DNA polymerase (Invitrogen) and two reporter sequence-specific primers. The PCR products were fluorescently labeled by primer extension with 6-arboxyfluorescein (6-FAM) 5'-labeled reporter sequence-specific primer (2 min at 95 C, 20 s at 68 C and 10 min at 72 C) and these products were digested with 5U of HpaI (New England Biolabs) for 2h at 37 C. The fragments were purified using Qiaquick PCR columns (Qiagen), analyzed on an ABI 3130xL genetic analyzer (Applied Biosystems) with peak positions identified by using a set of X-rhodamine (ROX)-labeled MapMarker1000 molecular weight standards (BioVentures). The raw capillary electrophoresis data was processed using Attagraph software (Attagene).

Sequence of Myc proto-oncogene protein (Homo sapiens) (P01106 whole entry, looked up): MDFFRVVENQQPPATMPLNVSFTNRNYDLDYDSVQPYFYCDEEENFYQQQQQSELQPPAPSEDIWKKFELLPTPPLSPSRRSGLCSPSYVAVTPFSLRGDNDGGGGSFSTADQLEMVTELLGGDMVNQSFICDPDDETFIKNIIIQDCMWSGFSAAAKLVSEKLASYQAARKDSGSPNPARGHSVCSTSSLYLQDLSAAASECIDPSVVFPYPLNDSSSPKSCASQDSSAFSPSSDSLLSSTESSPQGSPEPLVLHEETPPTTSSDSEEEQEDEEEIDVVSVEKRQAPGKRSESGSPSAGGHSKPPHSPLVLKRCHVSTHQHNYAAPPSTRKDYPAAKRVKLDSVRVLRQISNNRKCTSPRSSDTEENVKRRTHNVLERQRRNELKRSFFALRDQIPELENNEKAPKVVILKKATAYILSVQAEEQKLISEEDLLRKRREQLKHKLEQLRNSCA

outcome, inactive:
CC(=O)OC(C)C, Cc1cc(C)c(C)c(C)c1, CC(=O)Oc1ccc(C(C)=O)cc1, CCCCCCCC/C=C\CCCCCCCC(=O)O, CC(C)=CCC[C@H](C)CCO, CC/C=C\C/C=C\C/C=C\CCCCCCCC(=O)O, COC(=O)c1ccccc1OC, O=S1(=O)OC(c2ccc(O)cc2)(c2ccc(O)cc2)c2ccccc21, N=c1ccn2c(n1)O[C@H]1[C@H](O)[C@@H](CO)O[C@H]12, CCCCCCCCCCOC(C)=O, ON(Cc1ccccc1)Cc1ccccc1, C=CC(=O)OCCOC(=O)C=C, Cc1ccc(N/N=c2\c(=O)cc/c(=N/Nc3ccc(S(=O)(=O)O)cc3)c2=O)c(C)c1, C1=Cc2ccccc2C1, COc1ccc(NC(C)=O)cc1N, CCCCOCCOC(=O)COc1nc(Cl)c(Cl)cc1Cl, CC1(C)[C@H]2CC[C@]1(C)C(=O)C2, C1=CCCC1, C(=CC=Nc1ccccc1)C=CNc1ccccc1, O=c1[nH]c(=O)c2[nH]c(=O)[nH]c2[nH]1, C/C=C\C/C=C/CCCCCCCCOC(C)=O, CCC(CO)CO, Nc1nc2ccccc2[nH]1, N[C@H]1C(O)O[C@H](CO)[C@H](O)[C@@H]1O (stereo not given in full), O=C1CCCC(=O)O1, C=CC(=O)OCCOC1C2CCC1C1CC=CC12 (stereo not given), CC(C)(Oc1ccc(C2CC2(Cl)Cl)cc1)C(=O)O (stereo not given), Nc1ccc(-c2ccc(F)cc2)cc1, C=C(C)[C@@H]1CCC2=CCC[C@@H](C)[C@]2(C)C1, CC(C)(C)c1ccc(-c2ccc(C(C)(C)C)cc2)cc1, OCCN(CCO)c1ccccc1, O=c1cc[nH]c(=S)[nH]1, C=C[Si](OC(C)=O)(OC(C)=O)OC(C)=O, CC(C)=CC1CC(C)CCO1 (stereo not given), NCCCN1CCN(CCCN)CC1, Cc1cc(O)c(Cl)c(C)c1Cl, COc1cc(NC(=O)CC(C)=O)c(OC)cc1Cl, CC(C)(C)C1CCCCC1=O (stereo not given), c1ccc(CNCc2ccccc2)cc1, COC(=O)/C=C\C(=O)O
